Compounds with a hit are over-represented: about 2.8% of the library has one in this group of screens.
KKLEB tox: counter-screen for CF NF-kB inhibitors: cytotoxicity; KKLEB CF airway cells viability, ATPlite luminescence, overnight; hits give low values; cells stimulated with P. aeruginosa culture filtrate; activity change (cytotoxicity), % at 5 µM; actives 0.36% (n = 360,000);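 active = corrected activity change at or below -50% at 5 µM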
Shn3 3UTR inh: reduces Shn3 3'UTR luciferase signal in osteoblasts; actives 0.52% (n = 360,000); inhibition, % at 12.5 µM; AID 588674; Clone20 osteoblast Shn3 3'UTR firefly luciferase, 24 h;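 active = mean inhibition of at least 75% with every replicate also reaching 75%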;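 also: 0% = median of neutral control wells and 100% = pilot-screen positive control compound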
Peg3 prom inh-1: Peg3 promoter activity inhibition; HeLa PEG-Prom luciferase reporter, luminescence, overnight; inhibition, % at 20 µM; actives 1.7% (n = 360,000);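 active = inhibition of at least 50% at 20 µM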
HIF-2a inh: HIF-2a inhibition. 786-0 RCC cells HIF-2a reporter, luciferase luminescence, overnight. inhibition, % at 18.8 µM. actives 0.72% (n = 360,000);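 active = inhibition of the luminescence signal of 40% or more relative to plate controls, in a single-dose primary screen at 18.75 µM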
CF NFkB inh: inhibitors of cystic fibrosis induced NF-kB | KKLEB NF-kB-GFP reporter, PAF-induced, GFP fluorescence overnight | inhibition, % at 5 µM | actives 0.86% (n = 360,000) | AID 588850;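 active = at least 50% inhibition at 5 µM, scaled per plate between neutral and stimulator controls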;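 also: PAF is a Pseudomonas aeruginosa culture filtrate used as stimulus; plate controls were PAF-stimulated DMSO wells for no effect and unstimulated DMSO wells for full effect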
MITF TRPM1 inh: inhibitors of MITF-driven TRPM1 promoter in melanoma cells; SK-MEL-5 TRPM1 promoter luciferase, 24 h; inhibition, % at 12.5 µM; actives 0.83% (n = 330,000); AID 488899;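 active = mean inhibition across replicates of 60% or more, whatever share of single replicates reaches that level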
Peg3 prom inh-2: Peg3 promoter inhibition confirmation | shares compounds with Peg3 prom inh-1 | HeLa PEG-Prom luciferase reporter, luminescence, overnight | inhibition, % at 20 µM | actives 84% (n = 1,300);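 active = at 20 µM dose, 40% or more inhibition averaged across four replicates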
Mdm2-MdmX confirm: confirmation of inhibitors of human Mdm2/MdmX interaction, set 2 | shares compounds with HIF-2a inh | SaOS-2 split-luciferase Mdm2/MdmX complementation, luminescence | inhibition, % at 8 µM | actives 99% (n = 740) | AID 504601;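 active = mean inhibition of the luminescence signal across two replicates at or above 26 percent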
HIF-2a inh conf: confirmation of HIF-2a inhibitors; shares compounds with HIF-2a inh; 786-0 RCC cells, HIF-2a luciferase reporter luminescence, overnight; inhibition, % at 18.8 µM; actives 56% (n = 1,800); AID 651580;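 active = mean inhibition across four replicates of at least 40 percent at the single tested concentration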
HIF-1a cs: inhibits HIF-1a reporter, a counter-screen for HIF-2a inhibitors; inhibition, % at 18.8 µM; shares compounds with HIF-2a inh; actives 72% (n = 1,800); MiaPaCa-2 HIF-1a luciferase reporter, desferoxamine, overnight;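 active = mean inhibition of the reporter signal across four replicates at the single tested dose of 50% or more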
Numbers without * were called inactive.

What do the screens show for `CN(C)S(=O)(=O)c1cccc(NC(=O)CSc2cccc3cccnc23)c1`?
KKLEB tox: 2; Shn3 3UTR inh: 13; Peg3 prom inh-1: 102*; HIF-2a inh: 66*; CF NFkB inh: -11; MITF TRPM1 inh: 28; Peg3 prom inh-2: 93*; HIF-2a inh conf: 75*; HIF-1a cs: -15

How did COc1ccc(Nc2oc(COc3ccccc3OC)nc2C#N)cc1 do in these assays?
KKLEB tox: 5; Shn3 3UTR inh: 24; Peg3 prom inh-1: 77*; HIF-2a inh: 59*; CF NFkB inh: -4; MITF TRPM1 inh: 17; Peg3 prom inh-2: 51*; HIF-2a inh conf: 62*; HIF-1a cs: 57*

How did CN(C)CCCNC(=O)/C(=C\c1ccc(-c2cccc([N+](=O)[O-])c2)o1)NC(=O)c1ccccc1 do in these assays?
KKLEB tox: -2; Shn3 3UTR inh: 9; Peg3 prom inh-1: 44; HIF-2a inh: -1; CF NFkB inh: -20; MITF TRPM1 inh: -22

How did Cc1ccc(S(=O)(=O)CCC(=O)OC(C)C(=O)N2CCc3ccccc32)cc1 (stereo not drawn) do in these assays?
KKLEB tox: 1; Shn3 3UTR inh: -1; Peg3 prom inh-1: -2; HIF-2a inh: 11; CF NFkB inh: -13; MITF TRPM1 inh: 13

What do the screens show for `COc1ccc(/C(C)=N/NC(=O)C(NC(=O)c2ccccc2)c2n[nH]c(=O)c3ccccc23)c(OC)c1` (stereo not drawn)?
KKLEB tox: -12; Peg3 prom inh-1: 15; HIF-2a inh: 19; CF NFkB inh: 10; MITF TRPM1 inh: -2

What do the screens show for `COc1cc(/C=C/C(=O)OCC(=O)N2CCCCCC2)cc(OC)c1OC`?
KKLEB tox: 18; Shn3 3UTR inh: 4; Peg3 prom inh-1: -7; HIF-2a inh: -2; CF NFkB inh: -25

What do the screens show for `COc1ccc(C(=O)CN2C(=O)c3ccccc3S2(=O)=O)cc1`?
KKLEB tox: -5; Shn3 3UTR inh: 71; Peg3 prom inh-1: 98*; HIF-2a inh: 88*; CF NFkB inh: 8; Peg3 prom inh-2: 84*; HIF-2a inh conf: 92*; HIF-1a cs: 92*

How did Cc1cc(C(=O)CN2C(=O)c3ccccc3S2(=O)=O)c(C)n1CC1CCCO1 (stereo not drawn) do in these assays?
KKLEB tox: -8; Shn3 3UTR inh: 68; Peg3 prom inh-1: 96*; HIF-2a inh: 92*; CF NFkB inh: -14; MITF TRPM1 inh: 83*; Peg3 prom inh-2: 93*; HIF-2a inh conf: 98*; HIF-1a cs: 104*

Results for O=S(=O)(c1ccc(Cl)cc1)N1CCC(n2cnc3cc(C(F)(F)F)ccc32)CC1 ?
KKLEB tox: -21; Shn3 3UTR inh: -19; Peg3 prom inh-1: 35; HIF-2a inh: -1; CF NFkB inh: 14; MITF TRPM1 inh: -2

Results for COCCn1c(C)cc(C(=O)CSc2nnc3ccccn23)c1C ?
KKLEB tox: -7; Shn3 3UTR inh: 37; Peg3 prom inh-1: 64*; HIF-2a inh: 44*; CF NFkB inh: 7; MITF TRPM1 inh: 59; Peg3 prom inh-2: 54*; HIF-2a inh conf: 76*; HIF-1a cs: 49

Results for CN(C)c1c([N+](=O)[O-])cc(N2C(=O)C=CC2=O)cc1[N+](=O)[O-] ?
KKLEB tox: 10; Shn3 3UTR inh: 35; Peg3 prom inh-1: 104*; HIF-2a inh: 94*; CF NFkB inh: -13; MITF TRPM1 inh: 63*; Peg3 prom inh-2: 96*; HIF-2a inh conf: 57*; HIF-1a cs: 3

How did Oc1ccc(Cl)c2cccnc12 do in these assays?
KKLEB tox: -40; Shn3 3UTR inh: 30; Peg3 prom inh-1: 36; HIF-2a inh: 15; CF NFkB inh: 46; MITF TRPM1 inh: 35

Results for CCOC(=O)Cc1csc(SCC(=O)NC2CCCC2)n1 ?
KKLEB tox: 2; Shn3 3UTR inh: 0; Peg3 prom inh-1: -3; HIF-2a inh: 14; CF NFkB inh: -3; MITF TRPM1 inh: 5

How did O=C(Nc1cccc(S(=O)(=O)NC2=NCCCCC2)c1)c1ccc(Cl)cc1 do in these assays?
KKLEB tox: 1; Shn3 3UTR inh: 42; Peg3 prom inh-1: -6; HIF-2a inh: 17; CF NFkB inh: 15; MITF TRPM1 inh: 28

What do the screens show for `CCOc1ccc(NC(=O)CCCc2cc(-c3ccc(OCC)cc3)on2)cc1`?
KKLEB tox: -15; Shn3 3UTR inh: 12; Peg3 prom inh-1: -11; HIF-2a inh: 4; CF NFkB inh: -11; MITF TRPM1 inh: 22

What do the screens show for `COc1ccc(/C=N/n2c(C)nc3ccccc3c2=O)cc1`?
KKLEB tox: 16; Shn3 3UTR inh: -52; Peg3 prom inh-1: -110; HIF-2a inh: -94; CF NFkB inh: -10; MITF TRPM1 inh: -32

How did CC(=O)N1CCCC(c2cc(C(=O)Nc3ccccc3)no2)C1 (stereo not drawn) do in these assays?
KKLEB tox: -8; Shn3 3UTR inh: 46; Peg3 prom inh-1: 65*; HIF-2a inh: 72*; CF NFkB inh: -26; Peg3 prom inh-2: 73*; HIF-2a inh conf: 82*; HIF-1a cs: 60*

What do the screens show for `Cc1csc(N2C(=O)C3C4CCC(O4)C3C2=O)n1` (stereo not drawn)?
KKLEB tox: -9; Shn3 3UTR inh: 2; Peg3 prom inh-1: 12; HIF-2a inh: 1; CF NFkB inh: 4; MITF TRPM1 inh: 2

What do the screens show for `COc1cc(-c2noc(C)c2C#Cc2ccccn2)cc(OC)c1OC`?
KKLEB tox: -7; Shn3 3UTR inh: 10; Peg3 prom inh-1: -3; HIF-2a inh: -13; CF NFkB inh: 11; MITF TRPM1 inh: 21

How did Cc1ccc(/C=N/Nc2ccc(C(=O)O)cc2)s1 do in these assays?
KKLEB tox: -4; Shn3 3UTR inh: 50; Peg3 prom inh-1: 69*; HIF-2a inh: 65*; CF NFkB inh: -10; MITF TRPM1 inh: 81*; Peg3 prom inh-2: 62*; HIF-2a inh conf: 82*; HIF-1a cs: 76*

How did O=[N+]([O-])c1ccc(S(=O)(=O)c2ccccc2)nc1 do in these assays?
KKLEB tox: -88*; Shn3 3UTR inh: 93*; Peg3 prom inh-1: 97*; HIF-2a inh: 75*; CF NFkB inh: 108*; MITF TRPM1 inh: 94*; Peg3 prom inh-2: 97*; Mdm2-MdmX confirm: 103*; HIF-2a inh conf: 65*; HIF-1a cs: 79*

Results for Cc1c(Cl)c(=O)n2c(=O)c(Cl)c(C)n12 ?
KKLEB tox: 4; Shn3 3UTR inh: 0; Peg3 prom inh-1: 17; HIF-2a inh: 10; CF NFkB inh: -10; MITF TRPM1 inh: -2
